Measurements: paper PMC6212790, “How bacterial xenogeneic silencer rok distinguishes foreign from self DNA in its resident genome”
Whole data set: some 33,000 sequences, median “e-score” near -0.038, cut for the highest 2% near 0.33. The list comes from a sample in which the highest values are over-represented; it also holds similar and randomly drawn sequences.

Biological target: T1, GST-Rok-C97-191 (Bacillus subtilis subsp. subtilis str. …, UniProt O34857 97-191)
T1 sequence: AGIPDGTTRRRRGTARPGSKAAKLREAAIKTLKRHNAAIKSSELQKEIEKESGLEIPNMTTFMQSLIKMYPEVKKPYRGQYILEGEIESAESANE
Experiment: protein binding microarray; Rok is a gene silencer of Bacillus subtilis; high values mean tight binding
Conditions: protein: recombinant; tags: GST (pTH5325, pDEST15-Magic modified); dsDNA, one strand shown
Method in brief: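 Each has a 25-mer constant primer and a 35-mer variable part from a de Bruijn sequence of order 10, covering every non-palindromic 8-mer at least 32 times (palindromic 16). Preference for each 8-mer is given as a rank-based, unitless enrichment score (E-score). Its range runs from 0.5 (most favored) to −0.5 (most disfavored).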

Row | Sequence | binding signal [E-score]
1 | GTACTAAA | 0.329
2 | CGAGTCCG | -0.192
3 | ACAACTTG | 0.173
4 | ATAGAATA | 0.354
5 | AACTGAGC | 0.0188
6 | CGCGCTAC | -0.0357
7 | AAGCGAGT | -0.052
8 | AGGTTAGG | -0.139
9 | CTATCTTC | 0.105
10 | ACACCTGC | -0.197
11 | GGTTCCGA | 0.0637
12 | CACCTATA | 0.223
13 | AGATATCC | 0.00982
14 | GAAAGACA | -0.0886
15 | CGTACTAG | 0.0424
16 | AAATTATA | 0.389
17 | AAAGTAGG | 0.262
18 | ATTATGAG | -0.00845
19 | ACCTCCCG | -0.064
20 | CGAAAGAC | -0.0876
21 | GCAAATAA | 0.158
22 | CACTAGAA | 0.304

Row | Sequence | binding signal [E-score]
23 | AGATATTG | 0.186
24 | ACGACCGT | 0.00992
25 | AACCGGTT | 0.0733
26 | ATATAGCG | 0.349
27 | GAAAAATA | 0.273
28 | CCTAATTA | 0.28
29 | CAATCTGC | 0.0189
30 | CTAGCCGC | -0.192
31 | ACTTAAAG | -0.106
32 | ATTAAACG | 0.0877
33 | GATACATA | 0.377
34 | AGCCGTTC | -0.05
35 | ATTCCGGC | 0.0407
36 | ACCATAAC | 0.0976
37 | ATTTTCTA | 0.379
38 | AAGCTGTC | 0.0421
39 | ATTATACC | 0.228
40 | GATAGAAA | 0.333
41 | GCGAGACC | -0.114
42 | ACTACCCA | 0.332
43 | AAATACAG | 0.123
44 | ACTATTAC | 0.4

Row | Sequence | binding signal [E-score]
45 | ACCGGTAG | 0.335
46 | AATGACAT | 0.115
47 | AAGGCAGC | 0.0072
48 | ACAAACTC | 0.00994
49 | GTATAATA | 0.413
50 | AGTGGTAC | 0.202
51 | CCGTCGAA | 0.0267
52 | AACTACGG | 0.19
53 | CGACTCTA | -0.0898
54 | CTGTAATC | 0.13
55 | GAGTACTA | 0.0418
56 | AAGGAAGC | -0.125
57 | CAATTTAG | 0.232
58 | GTAAAATA | 0.306
59 | ATATAGTC | 0.225
60 | AAGTACTC | 0.146
61 | CAGCTCCA | -0.0439
62 | AATTAATA | 0.305
63 | ACTCGGTA | 0.286
64 | CATGTTAC | 0.15
65 | CGTAGGTA | 0.336
66 | GAATAAAA | 0.119

Row | Sequence | binding signal [E-score]
67 | AATAGTTA | 0.32
68 | AGATAGTC | 0.0233
69 | GGTCCCAA | -0.183
70 | AATTTCTA | 0.355
71 | CCTAATAC | 0.14
72 | ATGGCACC | -0.0965
73 | AATAGATG | 0.267
74 | AGGTCCCG | -0.133
75 | AGCCATAA | 0.127
76 | GTTAGTAA | 0.163
77 | GTAGATAC | 0.381
78 | AATTCTAA | 0.286
79 | AATCGCCA | -0.00284
80 | ATAATACA | 0.242
81 | AAGCTGCC | -0.171
82 | GCGAATAC | 0.0221
83 | AACATATC | 0.233
84 | ATTATACA | 0.333
85 | TCAGCCCA | -0.191
86 | CACAAGTA | 0.205
87 | TACCATAA | 0.354
88 | CAATATTC | 0.186

Row | Sequence | binding signal [E-score]
89 | CGTGGTAG | 0.206
90 | TAGTACTA | 0.402
91 | AGTTACAG | 0.193
92 | ATGGGGCC | -0.169
93 | AATGTAGC | 0.144
94 | CGGAGACG | -0.133
95 | GTGTACAA | 0.213
96 | CGTCGAAA | 0.106
97 | CATATTAC | 0.22
98 | CTGATATA | 0.258
99 | CAATAGTG | 0.236
100 | TATAAATA | 0.381
101 | CGGCCGAG | -0.169
102 | ATTATACG | 0.388
103 | CATACATG | 0.171
104 | ATTTAAAA | -0.0263
105 | ACTTAAGA | -0.12
106 | AAATATTG | 0.286
107 | CTGAGTCA | -0.156
108 | CATGTCAA | -0.0291
109 | AAAGTTAG | 0.156
110 | CCTAGATA | 0.0777
